The record followed here is PubChem BioAssay (NCI).

Among the test systems are NCI-H23 lung; NCI-H226 lung; NCI-H322M lung; HOP-62 NSCLC; NCI-H460 lung; HOP-92 NSCLC; NCI-H522 lung; A549/ATCC NSCLC; 786-0 renal; COLO 205 colon; DU-145 prostate; K-562 leukemia; MALME-3M melanoma; MDA-MB-231 breast; RXF 393 renal; SF-268 CNS; SF-295 CNS; SF-539 CNS; UACC-257 melanoma; M14 melanoma.
Assay in all cases: NCI-60 one-dose screen, 48 h (100 = growth as untreated, 0 = no growth, -100 = all killed)
What all share (settings): 10 µM unless noted

Structures are written as SMILES. This is part of a sample that, as a whole, favours compounds with a hit. Of some 83,000 tested, about 20% had one in any assay.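 Interpretation: 100, growth as untreated; towards 0, rising growth inhibition; 0, no net growth; 0 to -100, cell death. Compounds scoring below 10 were considered active.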 Values without a mark were called inactive. Activity calls are given as the source filed them.

Regarding `CNC1=C([N+](=O)[O-])C(c2ccc(OC)cc2)C(C#N)=C(c2ccc[nH]2)O1` (stereo not given), the growth is 98.5% in the assay with NCI-H23 lung; 102% in the assay with NCI-H226 lung; 101% in the assay on NCI-H322M lung; 99% in the assay with HOP-62 NSCLC; 100% in the assay on NCI-H460 lung; 96.2% in the assay on HOP-92 NSCLC. Besides, the growth in the assay on NCI-H522 lung was 92.3%; with A549/ATCC NSCLC, 106%; with 786-0 renal, 106%; with COLO 205 colon, 107%; with DU-145 prostate it was 107%; with K-562 leukemia, 95.7%. Also, the growth in the assay with MALME-3M melanoma is 97.9%; in the assay with MDA-MB-231 breast, 104%; with RXF 393 renal, 113%; in the assay on SF-268 CNS, 103%; with SF-295 CNS it was 101%; in the assay with SF-539 CNS, 99.2%. The figures for the growth in the assay with UACC-257 melanoma and in the assay with M14 melanoma were 106% and 104%, respectively.

Turning to `C=C1CC[C@@H]2[C@](C)(COC(C)=O)[C@H](OC(C)=O)CC[C@@]2(C)[C@@H]1CC(Nc1ccc(S(=O)(=O)Nc2nccc(C)n2)cc1)C1=CCOC1=O` (stereo not given in full), the growth in the assay on NCI-H23 lung was 48.4%; with NCI-H226 lung it was -12.1% (active); in the assay on NCI-H322M lung, 64.8%; in the assay with HOP-62 NSCLC, 156%; with NCI-H460 lung, 46.9%; in the assay on HOP-92 NSCLC, 71.6%. Also, the growth with NCI-H522 lung is -50.6% (active); with A549/ATCC NSCLC, 63.4%; in the assay on 786-0 renal, 32.5%; in the assay on COLO 205 colon, 9.64% (active); in the assay with DU-145 prostate, 38.5%; in the assay on K-562 leukemia, 3.62% (active). The growth in the assay on MALME-3M melanoma was -0.704% (active); in the assay with MDA-MB-231 breast, 13.3%; in the assay on RXF 393 renal, -38.3% (active); with SF-268 CNS, 43.2%; with SF-295 CNS it was 78.6%; with SF-539 CNS, -62.7% (active). The growth was 48.5% in the assay on UACC-257 melanoma and 11.2% in the assay on M14 melanoma.

`CC(=O)OCCOc1cc(Cl)c(Cl)cc1Cl`: the growth was 97.4% with NCI-H23 lung; 101% with NCI-H226 lung; 112% with NCI-H322M lung; 103% with HOP-62 NSCLC; 109% in the assay on NCI-H460 lung; 82.3% in the assay on HOP-92 NSCLC. The growth was 86.6% with NCI-H522 lung; 90.8% in the assay on A549/ATCC NSCLC; 100% in the assay on 786-0 renal; 121% in the assay with COLO 205 colon; 105% with DU-145 prostate; 102% in the assay with K-562 leukemia. Further, the growth is 114% in the assay with MALME-3M melanoma; 94.3% with MDA-MB-231 breast; 102% in the assay with RXF 393 renal; 99.4% in the assay on SF-268 CNS; 95% in the assay on SF-295 CNS; 107% in the assay with SF-539 CNS. The growth is 102% with UACC-257 melanoma and 103% with M14 melanoma.

With `CNC(=O)c1cc(Oc2ccc3nc(NC(=O)Nc4ccc(F)cc4F)sc3c2)ccn1`, the growth was 47% with NCI-H23 lung; 52.8% with NCI-H226 lung; 62.2% with NCI-H322M lung; 60.7% in the assay with HOP-62 NSCLC; 63% in the assay on NCI-H460 lung; -13.7% (active) with HOP-92 NSCLC. The growth in the assay on NCI-H522 lung is 68.7%; in the assay on A549/ATCC NSCLC, 44.8%; with 786-0 renal, 64%; with COLO 205 colon, 87.1%; with DU-145 prostate, 65.7%; with K-562 leukemia, 71.5%. The growth in the assay with MALME-3M melanoma was 46.2%; in the assay with MDA-MB-231 breast, 47.7%; in the assay with RXF 393 renal, 42.3%; in the assay with SF-268 CNS it was 76.1%; in the assay with SF-295 CNS, 76.7%; in the assay with SF-539 CNS it was 61.7%. Further, the figures for the growth with UACC-257 melanoma and with M14 melanoma were 74.3% and 69.1%, respectively.

In the case of `O=C(O)CCCN1C(=O)CSC1=S`, the growth in the assay with NCI-H23 lung is 104%; in the assay with NCI-H226 lung, 111%; in the assay with NCI-H322M lung, 100%; in the assay on HOP-62 NSCLC it was 103%; with NCI-H460 lung, 101%; with HOP-92 NSCLC, 103%. Also, the growth with NCI-H522 lung was 93.3%; with A549/ATCC NSCLC it was 105%; in the assay with 786-0 renal it was 102%; with COLO 205 colon, 120%; in the assay with DU-145 prostate, 107%; in the assay with K-562 leukemia, 103%. The growth with MALME-3M melanoma was 102%; in the assay on MDA-MB-231 breast, 107%; with RXF 393 renal it was 107%; with SF-268 CNS, 93.9%; in the assay with SF-295 CNS it was 106%; with SF-539 CNS, 102%. The growth was 95.9% with UACC-257 melanoma and 93.3% in the assay on M14 melanoma.

Consider `CCOC(=O)c1ccc2c(c1)c1c(C)c3cnccc3c(C)c1n2C`, for which the growth is -51.2% (active) with NCI-H23 lung; -33.6% (active) in the assay on NCI-H226 lung; -14.1% (active) with NCI-H322M lung; -47.3% (active) in the assay on HOP-62 NSCLC; -17.2% (active) in the assay with NCI-H460 lung; -24.2% (active) in the assay with HOP-92 NSCLC. For the same molecule, the growth is -79.1% (active) with NCI-H522 lung; -11.8% (active) with A549/ATCC NSCLC; -95.7% (active) in the assay with 786-0 renal; -63.9% (active) with COLO 205 colon; -17% (active) in the assay on DU-145 prostate; 0.0057% (active) in the assay with K-562 leukemia. The growth in the assay with MALME-3M melanoma was -91.3% (active); with MDA-MB-231 breast it was -55.9% (active); in the assay with RXF 393 renal, -83% (active); in the assay with SF-268 CNS, -15.9% (active); in the assay with SF-295 CNS, -24.3% (active); in the assay on SF-539 CNS, -95.8% (active). The growth in the assay on UACC-257 melanoma is -42.2% (active); with M14 melanoma, -88.3% (active).
